PubChem BioAssay AID720597 (Broad Institute, 2013)
Potency and affinity values are given separately. Calls of active or inactive are those of the source.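 How the source made its calls: active means fitted half-maximal dose no more than twice the top valid tested dose, for compounds that lower signal; inconclusive means fit invalid, or curve flat with activity between -70 and -30; inactive means potency past limit, curve flat within ±30, or signal increasing.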

These compounds were tested against NAD-dependent protein deacylase sirtuin-5, mitochondrial (Homo sapiens) (UniProt Q9NXA8) (assay: SIRT5 deacylase inhibitors, dose response, biochemical, fluorescence imaging, cherry-pick, set 6 (AID 720597;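 further: lower AMC signal can also come from blocking the trypsin step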)). Details: Purified SirT5, succinyl-peptide-AMC/trypsin fluorescence; series mostly up to 15 µM.
Chain of NAD-dependent protein deacylase sirtuin-5, mitochondrial (Homo sapiens) (Q9NXA8 whole entry, looked up): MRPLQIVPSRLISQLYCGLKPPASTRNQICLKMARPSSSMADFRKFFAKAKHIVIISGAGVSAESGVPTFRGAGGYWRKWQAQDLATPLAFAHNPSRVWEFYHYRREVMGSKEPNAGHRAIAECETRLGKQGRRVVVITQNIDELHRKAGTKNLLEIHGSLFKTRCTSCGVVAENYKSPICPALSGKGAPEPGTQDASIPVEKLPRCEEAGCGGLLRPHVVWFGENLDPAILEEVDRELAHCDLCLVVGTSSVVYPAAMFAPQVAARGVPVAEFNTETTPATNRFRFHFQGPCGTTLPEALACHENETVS

outcome, inactive:
O=S(=O)(c1cccs1)N1CCCCN2[C@H](CO)[C@H](c3ccc(C4=CCCCC4)cc3)[C@H]2C1
C/C=C/c1ccc([C@@H]2[C@@H](CO)N(C(C)=O)[C@H]2CN(C(=O)COC)C(C)C)cc1
C[C@@H]1CN([C@H](C)CO)C(=O)Cc2cc(NC(=O)Nc3ccc(F)cc3)ccc2O[C@H]1CN(C)C
CC(C)CC#Cc1ccc2c(c1)O[C@H](CN(C)S(=O)(=O)c1cccc(F)c1)[C@H](C)CN([C@H](C)CO)S2(=O)=O
COc1ccc(NC(=O)Nc2ccc3c(c2)C(=O)N([C@H](C)CO)C[C@@H](C)[C@@H](CN(C)Cc2ccc(C(F)(F)F)cc2)O3)cc1
O=C(CN1CCOCC1)N1CC[C@H]2[C@H](CO)Nc3ccc(-c4ccc(F)cc4)cc3[C@H]21
C[C@@H]1CN([C@H](C)CO)C(=O)c2cccc(N(C)C)c2O[C@@H]1CN(C)C(=O)NC1CCCCC1
C[C@H](O)C#Cc1cnc2c(c1)C(=O)N([C@H](C)CO)C[C@H](C)[C@@H](CN(C)CC1CCCC1)O2
C[C@H]1CN([C@@H](C)CO)S(=O)(=O)c2ccc(C#Cc3ccc(F)cc3)cc2O[C@@H]1CN(C)S(=O)(=O)c1ccc(F)cc1
COCC(=O)NC[C@H]1N[C@H](CO)[C@H]1c1ccc(C2=CCCCC2)cc1
C[C@@H]1CN([C@H](C)CO)S(=O)(=O)c2ccc(/C=C/c3ccccc3)cc2O[C@H]1CN(C)C(=O)NC1CCCCC1
C/C=C/c1ccc2c(c1)O[C@H](CN(C)Cc1cccc(F)c1)[C@H](C)CN([C@H](C)CO)S2(=O)=O
